Data reported in ChEMBL document CHEMBL4513146, “CO-ADD screening of Karazin Kharkiv National University (Ukraine) compounds”.
Entries with a potency or affinity are not part of this list.

What follows are compounds tested on Cryptococcus neoformans. Details: Concentration 32 ug.mL-1; ASSAY_TEST Inhibition of Fungal Growth; detection method Resazurin; Absorption (OD600-OD570); plate type 384well; NBS; CORNING #3640.

Compound | Inhibition [%]
Cc1ccc(NC(=O)CSc2nc3ccccc3n3c(C(C)C)nnc23)cc1Cl | -22.27
COC(=O)c1cccc(NC(=O)Cn2nc3ccc(-c4ccc(C)c(C)c4)nn3c2=O)c1 | -13.54
Cc1ccc(Oc2nccn3c(=O)n(CC(=O)Nc4ccc(C)cc4Cl)nc23)cc1 | -3.03
COc1ccc(Cl)cc1NC(=O)Cn1nc2c(Sc3ccc(C)cc3C)nccn2c1=O | -21.72
Cc1cc(C)cc(Nc2nc(C)cc3nn(CC(=O)N(C)c4cccc(C)c4)c(=O)n23)c1 | -3.53
Cc1ccc(C)c(-c2cc3c4nnc(CCC(=O)NCCc5ccc(Cl)cc5)n4ccn3n2)c1 | -40.65
COc1ccccc1-n1ccn2c(SCc3cc(C)ccc3C)nnc2c1=O | -7.82
CC(C)c1nnc2c(SCC(=O)Nc3ccc4c(c3)OCO4)nc3ccccc3n12 | -20.34
Cc1ccc(C)c(NC(=O)Cn2nc3cc(C)nc(Nc4ccc(F)cc4)n3c2=O)c1 | -16.31
Cc1cccc(C)c1NC(=O)Cn1nc2c(N3CCSCC3)nc3ccccc3n2c1=O | -23.14
COc1ccc(NC(=O)Cn2nc3ccc(-c4ccccc4)nn3c2=O)cc1Cl | -3.35
CCOC(=O)c1ccc(NC(=O)Cn2nc3c4cc(-c5ccc(Cl)cc5)nn4ccn3c2=O)cc1 | -16.17
Cc1ccc(NC(=O)CSc2nc3ccccc3n3c(C)nnc23)cc1C | -14.42
CCc1nnc2c(S(=O)(=O)N(Cc3ccc(F)cc3)c3cccc(Cl)c3)cccn12 | -7.67
COc1cccc(-n2ccn3c(SCC(=O)c4c(C)[nH]c5ccccc45)nnc3c2=O)c1 | -9.48
CCc1nnc2c(S(=O)(=O)N(Cc3cccc(C)c3)c3ccc(Cl)cc3)cccn12 | -3.81
Cc1nnc2ccc(S(=O)(=O)N(Cc3cccc(F)c3)c3ccc(F)c(F)c3)cn12 | -11.8
COC(=O)c1ccc(NC(=O)Cn2nc3nc(N4CCCCCC4)ccn3c2=O)cc1 | -8.37
COc1ccc(OC)c(NC(=O)Cn2nc3c4cc(-c5ccc(Cl)cc5)nn4ccn3c2=O)c1 | -21.9
Cc1nnc2ccc(S(=O)(=O)N(Cc3ccccc3Cl)c3ccc(F)cc3)cn12 | -2.96
CCCn1c(=O)c2sccc2n2c(CCC(=O)NC(C)C34CC5CC(CC(C5)C3)C4)nnc12 (stereo not given) | -25.73
COc1ccc(NC(=O)Cn2nc3c4cc(-c5ccc(C)cc5)nn4ccn3c2=O)cc1Cl | -15.26
CC(C)c1nnc2c(=O)n(CC(=O)Nc3ccc(Cl)cc3)c3ccccc3n12 | -17.29
Cc1ccc(Oc2nc3ccccc3n3c(=O)n(CC(=O)Nc4ccccc4C(F)(F)F)nc23)cc1 | -22.18
O=C(Cn1nc2c3sc(N4CCCC4)nc3ncn2c1=O)Nc1ccc(F)c(Cl)c1 | -11.29
